Results from paper PMC5540273 (PLoS ONE, 2017).

Experiments:
Conditions in all cases: concentration: 1 μM, replicates: in singlicate; n = 1
ACVR2B = tested on: ACVR2B
ACVRL1 = tested on: ACVRL1
ADCK3 = tested on: T1, ADCK3
T1 construct: gene CABC1

ADCK4 = tested on: ADCK4
AKT1 = tested on: AKT1
AKT2 = tested on: AKT2
AKT3 = tested on: AKT3
ALK = tested on: ALK
AMPK-alpha1 = tested on: T2, AMPK-alpha1
T2 construct: gene PRKAA1

AMPK-alpha2 = tested on: T3, AMPK-alpha2
T3 construct: gene PRKAA2

ANKK1 = tested on: ANKK1
ARK5 = tested on: T4, ARK5
T4 construct: gene NUAK1

ASK1 = tested on: T5, ASK1
T5 construct: gene MAP3K5

ASK2 = tested on: T6, ASK2
T6 construct: gene MAP3K6

AURKA = tested on: AURKA
AURKB = tested on: AURKB
AURKC = tested on: AURKC
AXL = tested on: AXL
BIKE = tested on: T7, BIKE
T7 construct: gene BMP2K

BLK = tested on: BLK
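Also: KINOMEscan kinase panel screen.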

Row | Structure (SMILES) | %Inh (ACVR2B) | %Inh (ACVRL1) | %Inh (ADCK3) | %Inh (ADCK4) | %Inh (AKT1) | %Inh (AKT2) | %Inh (AKT3) | %Inh (ALK) | %Inh (AMPK-alpha1) | %Inh (AMPK-alpha2) | %Inh (ANKK1) | %Inh (ARK5) | %Inh (ASK1) | %Inh (ASK2) | %Inh (AURKA) | %Inh (AURKB) | %Inh (AURKC) | %Inh (AXL) | %Inh (BIKE) | %Inh (BLK)
1 | Cl.c1ccc(-c2n[nH]cc2-c2ccnc(-c3ccc(CN4CCOCC4)cc3)c2)nc1 [GW776245] | 9% | 0% | 34% | 0% | 17% | 0% | 0% | 0% | 0% | 14% | 0% | 0% | 1% | 0% | 0% | 6% | 8% | 0% | 20% | 9%
2 | COc1ccccc1-c1ccc2c(NC(=O)C3CC3)n[nH]c2n1 [SB-711239] | 52% | 0% | 11% | 19% | 0% | 2% | 3% | 18% | 5% | 13% | 9% | 0% | 11% | 17% | 0% | 0% | 0% | 12% | 0% | 6%
3 | COc1cc2nccc(Nc3ccc(NC(=O)c4ccc(C)cc4)c(O)c3)c2cc1OC.Cl [GW440132] | 0% | 0% | 10% | 41% | 0% | 1% | 0% | 6% | 0% | 0% | 0% | 0% | 0% | 0% | 7% | 50% | 57% | 0% | 7% | 95.5%
4 | Cc1c(Cn2ccn3c(=O)cc(N4CCOCC4)nc23)cccc1C(F)(F)F [GSK2289044] | 0% | 0% | 32% | 0% | 0% | 19% | 86% | 5% | 23% | 17% | 6% | 9% | 4% | 7% | 7% | 0% | 3% | 7% | 0% | 0%
5 | CC(=O)Nc1nc2cnc(Nc3cc(NC(=O)c4cccc(CCC#N)c4)ccc3C)nc2s1 | 0% | 15% | 4% | 0% | 17% | 33% | 0% | 0% | 8% | 7% | 0% | 7% | 0% | 16% | 12% | 18% | 7% | 0% | 10% | 0%
6 | Cc1cccc(-c2cc(Nc3ccncc3)c3ccccc3n2)n1 [GSK223675] | 0% | 0% | 0% | 11% | 0% | 0% | 0% | 26% | 0% | 8% | 6% | 8% | 11% | 9% | 9% | 0% | 1% | 0% | 9% | 11%
7 | COc1cc2ncnc(Nc3ccc4nc(-c5ccccc5)[nH]c4c3)c2cc1OC.Cl [GW282450] | 0% | 0% | 10% | 16% | 0% | 0% | 0% | 0% | 0% | 0% | 16% | 0% | 0% | 0% | 99.1% | 28% | 48% | 23% | 14% | 26%
8 | Cn1cncc1-c1ccc2ncnc(Nc3ccc(OCc4ccccc4)cc3)c2c1 [GW320571] | 16% | 23% | 27% | 15% | 0% | 20% | 10% | 21% | 35% | 20% | 0% | 72% | 16% | 7% | 0% | 100% | 38% | 10% | 23% | 13%
9 | O=C(Nc1ccc2c(c1)OCO2)NC1CCN(c2ccnc(Nc3ccc(F)cc3)n2)C1 (stereo not drawn) [GSK1379724] | 0% | 0% | 6% | 36% | 0% | 0% | 0% | 29% | 10% | 0% | 0% | 8% | 3% | 0% | 0% | 99.4% | 52% | 5% | 27% | 19%
10 | CS(=O)(=O)c1ccc(-c2c(-c3ncn[nH]3)sc(N3CCOCC3)c2C#N)cc1 | 0% | 8% | 3% | 0% | 1% | 15% | 0% | 9% | 22% | 8% | 0% | 1% | 0% | 0% | 22% | 0% | 2% | 0% | 6% | 8%
11 | O=S(=O)(c1ccc(-c2ccnc3[nH]ccc23)cc1)N1CCCC1 [GSK846226] | 0% | 0% | 7% | 21% | 0% | 0% | 0% | 10% | 0% | 0% | 0% | 0% | 3% | 14% | 13% | 20% | 60% | 46% | 87% | 0%
12 | COc1ccc(C2=C(Nc3cccc(C(=O)O)c3)C(=O)NC2=O)cc1 [SB-390765] | 0% | 1% | 0% | 0% | 1% | 0% | 14% | 2% | 23% | 2% | 6% | 5% | 9% | 21% | 18% | 26% | 0% | 19% | 18% | 0%
13 | Cl.Oc1ccc(-c2nc(-c3ccccc3)[nH]c2-c2ccncc2)cc1 [SB-428218] | 13% | 0% | 5% | 82% | 0% | 18% | 0% | 44% | 0% | 0% | 10% | 62% | 24% | 0% | 0% | 32% | 0% | 0% | 0% | 58%
14 | COC(=O)c1c(-c2ccccc2)c2cc(OC)ccc2c(=O)n1Cc1ccccc1 | 0% | 0% | 0% | 0% | 1% | 12% | 0% | 28% | 21% | 0% | 0% | 27% | 0% | 37% | 25% | 22% | 0% | 0% | 0% | 0%
15 | Cl.NC(=O)c1cccc(Nc2nccc(Nc3ccc(Oc4cccc(Cl)c4)c(Cl)c3)n2)c1 [GW659008] | 14% | 0% | 5% | 32% | 0% | 8% | 0% | 24% | 42% | 33% | 0% | 0% | 0% | 0% | 6% | 49% | 21% | 12% | 33% | 84%
